Measurements as given in PubChem BioAssay.
Several values for one entry are separate records, joined by “and”; a condition that tells them apart may be missing. Identical values can stand only once. Activity calls are given as the source filed them.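 Rule for the calls, unless noted: active = normalized viability below 100% at a tested concentration; inactive = the rest.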

Columns and labels:
[1] = P. berghei load reduction in hepatocytes – cell-based, HepG2, luciferase luminescence, HepG2 viability, primary screen (AID 624349; in the data active = parasite load remaining mostly below about 12%, no sharp cut-off; inactive = mostly above about 10%;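 note: 100% = mean of DMSO negative control wells on the same plate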); details: P. berghei liver stage in HepG2, luciferase luminescence, concentration not given here; parasite load remaining: stronger effect = lower value; viability: measured here: HepG2 viability without parasites
[2] = signal quenchers or enhancers, Cy5 substrate/SSB – biochemical, NIH Clinical Collection, E. coli SSB, artefact control for HCV NS3 helicase inhibitor project (AID 743268; call rule not given here); details: Cy5-oligo bound E. coli SSB, fluorescence interference
[3] = system: Hepatitis C virus NS3 helicase; assay: blockers of NS3h binding to DNA – biochemical, fluorescence polarization, NIH Clinical Collection, primary screen (AID 743270; call rule not given here); details: NS3 helicase binding to Cy5-dT15 DNA, stronger effect = higher value, concentration not given here
[4] = target: Single-stranded DNA-binding protein (Escherichia coli (strain K12)) (UniProt P0AGE0); assay: SSB-ssDNA binding inhibitors – biochemical, fluorescence polarization, NIH Clinical Collection, counter-screen for HCV NS3 helicase inhibitor project (AID 743271; in the data active = inhibition above about 28%); details: E. coli SSB-DNA binding, stronger effect = higher value, concentration not given here
[5] = compounds distorting NS3 helicase fluorescence signal – biochemical, NIH Clinical Collection, artefact control for HCV NS3 helicase inhibitor project (AID 743272; call rule not given here;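 note: HCV NS3 helicase with a Cy5 labelled single stranded DNA probe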); details: fluorescence interference counterscreen, HCV NS3 helicase assay; stronger effect = lower value
[6] = modulation of C. elegans fzo-1 (AID 1259413; call rule not given here;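 note: fzo-1 mutant C. elegans worms in liquid wells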); details: C. elegans fzo-1 modulator screen, mean read-out; stronger effect = higher value
[7] = EMT-state selective cytotoxicity in co-culture – imaging, PC-3E GFP, TEM4-18 mCherry, primary screen (AID 1345086;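 active = compounds killing one labelled cell type while sparing the other, by normalised counts and ratio limits, not self-fluorescent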;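 for all read-outs here: cells exposed to compound for 72 h before imaging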;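 for red/green cell ratio (normalised): normalised mesenchymal count divided by normalised epithelial count so high means epithelial killing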); details: PC-3E GFP / TEM4-18 mCherry co-culture, imaging cell counts, at 1 µM; for red/green cell ratio (normalised): actives lie on both sides, counts scaled to control wells, 1 = unselective
[8] = MELAS cybrid and Rieske KO viability enhancers – cell-based, MELAS cybrids, Rieske KO mouse fibroblasts, CellTiter-Glo, primary screen (AID 1508586;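 active = mean z-score across replicates of 1.96 or higher in either the MELAS or the Rieske mutant cell line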;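 note: z relative to plate mean and SD of compound and empty wells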); details: low glucose
[9] = drug combination growth inhibition, ovarian cancer – cell-based, oncology-focused library, rucaparib conditional, profiling panel (AID 1508598); details: patient-derived ovarian cancer cells, CellTiter-Glo viability, 144 h, stronger effect = lower value
F380Y = assay: BK channel mutant inhibitors and activators – cell-based, U2OS BacMam, thallium flux, beta subunits, selectivity assay, profiling panel (AID 1259406;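 active = thallium flux through the channel raised or lowered by more than 3 SD from vehicle-only wells, actives on both sides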;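 note: initial slope of Thallos dye fluorescence rise after thallium is added; log ratio against the mean of 0.3% DMSO vehicle wells on the same plate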); details: U2OS BacMam BK variants, at 30 µM
F380Y/beta1 = assay: as above; details: U2OS BacMam BK variants, at 30 µM
F380Y/beta2Delta = assay: as above; details: U2OS BacMam BK variants, at 30 µM
F380Y/beta4 = assay: as above; details: U2OS BacMam BK variants, at 30 µM
[10] = target: Calcium-activated potassium channel subunit alpha-1 (Homo sapiens) + Leucine-rich repeat-containing protein 26 (Homo sapiens) (UniProt Q12791+Q2I0M4); assay: as above; details: U2OS BacMam BK variants, F380Y/Slo1WT/gamma1, at 30 µM
Sequence of Calcium-activated potassium channel subunit alpha-1 (Homo sapiens) + Leucine-rich repeat-containing protein 26 (Homo sapiens) (Q2I0M4 whole entry, looked up, one chain of several): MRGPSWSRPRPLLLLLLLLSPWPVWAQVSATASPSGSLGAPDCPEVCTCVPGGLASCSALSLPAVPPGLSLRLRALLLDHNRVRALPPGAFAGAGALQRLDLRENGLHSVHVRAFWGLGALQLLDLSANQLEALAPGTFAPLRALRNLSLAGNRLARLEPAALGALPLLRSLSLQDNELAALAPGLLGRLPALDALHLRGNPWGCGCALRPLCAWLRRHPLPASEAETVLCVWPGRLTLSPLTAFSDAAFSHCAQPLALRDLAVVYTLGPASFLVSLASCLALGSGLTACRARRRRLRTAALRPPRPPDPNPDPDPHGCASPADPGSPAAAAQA

R275C = assay: as above; details: U2OS BacMam BK variants, at 30 µM
R275C/beta1 = assay: as above; details: U2OS BacMam BK variants, at 30 µM
R275C/beta2Delta = assay: as above; details: U2OS BacMam BK variants, at 30 µM
R275C/beta4 = assay: as above; details: U2OS BacMam BK variants, at 30 µM
R275C/Slo1WT/beta2 = assay: as above; details: U2OS BacMam BK variants, at 30 µM
[11] = viability loss with induced miR-34 in A549 – imaging, A549 dox-inducible miR-34, nuclei and caspase counts, primary screen (AID 1347080;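 active = compounds whose cell count with miR-34 switched on is under 0.7 times the count with it off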); details: A549 miR-34 inducible, Hoechst nuclei count, 48 h
[12] = measured here: epithelial PC-3E GFP cell survival
[13] = measured here: mesenchymal TEM4-18 mCherry cell survival
[14] = MELAS cybrid survival, CellTiter-Glo 48 h, stronger effect = higher value
[15] = Rieske KO mouse fibroblast survival, CellTiter-Glo 72 h

O=C1CN2Cc3c(ccc(Cl)c3Cl)N=C2N1
active: viability ([9]; at 0.000305 µM, OCI-P5x cells, with rucaparib 20 µM, 100% = cells with rucaparib alone) 98.8% | viability ([9]; at 0.000305 µM, OCI-P5x cells, without rucaparib) 72% | viability ([9]; at 0.0195 µM, OCI-P5x cells, with rucaparib 20 µM, 100% = cells with rucaparib alone) 99.6% | viability ([9]; at 0.0781 µM, OCI-P5x cells, with rucaparib 20 µM, 100% = cells with rucaparib alone) 94% | viability ([9]; at 0.313 µM, OCI-P5x cells, with rucaparib 20 µM, 100% = cells with rucaparib alone) 90.5% | viability ([9]; at 0.313 µM, OCI-P5x cells, without rucaparib) 92.4% | viability ([9]; at 1.25 µM, OCI-P5x cells, with rucaparib 20 µM, 100% = cells with rucaparib alone) 88.3% | viability ([9]; at 1.25 µM, OCI-P5x cells, without rucaparib) 92.2% | viability ([9]; at 5 µM, OCI-P5x cells, with rucaparib 20 µM, 100% = cells with rucaparib alone) 83.7% | viability ([9]; at 5 µM, OCI-P5x cells, without rucaparib) 85.5%
-0.321 and 0.64 and -0.821: z-score [8, 15]
inactive: parasite load remaining [1] 45.6% and 99.2% and 57.7% | fluorescence ratio [2] 1.06 | inhibition [3] -12.3% | inhibition [4] -7.03% | fluorescence ratio [5] 1.02 | mean signal [6] 210 | red/green cell ratio (normalised) [7] 0.92 | z-score [8, 14] -0.241 and 0.475 and -0.0504 | viability ([9]; at 0.000305 µM, OCI-C5x cells, with rucaparib 10 µM, 100% = cells with rucaparib alone) 111% | viability ([9]; at 0.000305 µM, OCI-C5x cells, without rucaparib) 124% | viability ([9]; at 0.00122 µM, OCI-C5x cells, with rucaparib 10 µM, 100% = cells with rucaparib alone) 113% | viability ([9]; at 0.00122 µM, OCI-C5x cells, without rucaparib) 126% | viability ([9]; at 0.00122 µM, OCI-P5x cells, with rucaparib 20 µM, 100% = cells with rucaparib alone) 100% | viability ([9]; at 0.00122 µM, OCI-P5x cells, without rucaparib) 107% | viability ([9]; at 0.00488 µM, OCI-C5x cells, with rucaparib 10 µM, 100% = cells with rucaparib alone) 115% | viability ([9]; at 0.00488 µM, OCI-C5x cells, without rucaparib) 121% | viability ([9]; at 0.00488 µM, OCI-P5x cells, with rucaparib 20 µM, 100% = cells with rucaparib alone) 106% | viability ([9]; at 0.00488 µM, OCI-P5x cells, without rucaparib) 105% | viability ([9]; at 0.0195 µM, OCI-C5x cells, with rucaparib 10 µM, 100% = cells with rucaparib alone) 111% | viability ([9]; at 0.0195 µM, OCI-C5x cells, without rucaparib) 115% | viability ([9]; at 0.0195 µM, OCI-P5x cells, without rucaparib) 103% | viability ([9]; at 0.0781 µM, OCI-C5x cells, with rucaparib 10 µM, 100% = cells with rucaparib alone) 109% | viability ([9]; at 0.0781 µM, OCI-C5x cells, without rucaparib) 107% | viability ([9]; at 0.0781 µM, OCI-P5x cells, without rucaparib) 101% | viability ([9]; at 0.313 µM, OCI-C5x cells, with rucaparib 10 µM, 100% = cells with rucaparib alone) 125% | viability ([9]; at 0.313 µM, OCI-C5x cells, without rucaparib) 118% | viability ([9]; at 1.25 µM, OCI-C5x cells, with rucaparib 10 µM, 100% = cells with rucaparib alone) 123% | viability ([9]; at 1.25 µM, OCI-C5x cells, without rucaparib) 107% | viability ([9]; at 5 µM, OCI-C5x cells, with rucaparib 10 µM, 100% = cells with rucaparib alone) 122% | viability ([9]; at 5 µM, OCI-C5x cells, without rucaparib) 116% | log fold change Tl+ flux (F380Y) -0.00116 | log fold change Tl+ flux (F380Y/beta1) 0.0415 | log fold change Tl+ flux (F380Y/beta2Delta) 0.0342 | log fold change Tl+ flux (F380Y/beta4) 0.00749 | log fold change Tl+ flux [10] -0.00535 | log fold change Tl+ flux (R275C) -0.0701 | log fold change Tl+ flux (R275C/beta1) -0.00554 | log fold change Tl+ flux (R275C/beta2Delta) -0.00347 | log fold change Tl+ flux (R275C/beta4) -0.00682 | log fold change Tl+ flux (R275C/Slo1WT/beta2) -0.00842
0.79: normalised cell number [7, 13]
99.2% and 69.6% and 96.5%: viability [1]
0.86: normalised cell number [7, 12]

C[C@@H](c1ncncc1F)[C@](O)(Cn1cncn1)c1ccc(F)cc1F
0.93: normalised cell number [7, 12]
2.46: fold change ([11]; measured here: relative caspase fold change +Dox/-Dox)
0.96: normalised cell number [7, 13]
75.1%: viability [1]
inactive: parasite load remaining [1] 100% | fluorescence ratio [2] 1.03 | inhibition [3] 3.56% | inhibition [4] -6.26% | fluorescence ratio [5] 1.02 | mean signal [6] 264 | red/green cell ratio (normalised) [7] 1.03 | fold change ([11]; stronger effect = lower value, cell number ratio, induced over uninduced) 0.997 | z-score [8, 14] 0.391 | log fold change Tl+ flux (F380Y) 0.0491 | log fold change Tl+ flux (F380Y/beta1) -0.0167 | log fold change Tl+ flux (F380Y/beta2Delta) 0.0265 | log fold change Tl+ flux (F380Y/beta4) 0.000651 | log fold change Tl+ flux (R275C) -0.0159 | log fold change Tl+ flux (R275C/beta1) 0.036 | log fold change Tl+ flux (R275C/beta2Delta) 0.0278 | log fold change Tl+ flux (R275C/beta4) -0.0222 | log fold change Tl+ flux (R275C/Slo1WT/beta2) -0.0193
9170: cell count ([11]; measured here: total cells without miR-34 induction)
active: log fold change Tl+ flux [10] 0.106
9140: cell count ([11]; measured here: total cells with miR-34 induction, stronger effect = lower value)
-0.0394: z-score [8, 15]
